Drawing on ChEMBL document CHEMBL1961873, “Compounds: GSK PKIS; Assays: Nanosyn kinase panel” (2012), this text covers inhibition for 16 compounds.

Where “and” joins values, the source holds several entries; their conditions need not be identical. Equal values may be shown once.
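Also: values are mean percent inhibition of ZAP-70 kinase.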

The target of this test is T1, Tyrosine-protein kinase ZAP-70 (Homo sapiens) (UniProt P43403).
T1 sequence (whole entry): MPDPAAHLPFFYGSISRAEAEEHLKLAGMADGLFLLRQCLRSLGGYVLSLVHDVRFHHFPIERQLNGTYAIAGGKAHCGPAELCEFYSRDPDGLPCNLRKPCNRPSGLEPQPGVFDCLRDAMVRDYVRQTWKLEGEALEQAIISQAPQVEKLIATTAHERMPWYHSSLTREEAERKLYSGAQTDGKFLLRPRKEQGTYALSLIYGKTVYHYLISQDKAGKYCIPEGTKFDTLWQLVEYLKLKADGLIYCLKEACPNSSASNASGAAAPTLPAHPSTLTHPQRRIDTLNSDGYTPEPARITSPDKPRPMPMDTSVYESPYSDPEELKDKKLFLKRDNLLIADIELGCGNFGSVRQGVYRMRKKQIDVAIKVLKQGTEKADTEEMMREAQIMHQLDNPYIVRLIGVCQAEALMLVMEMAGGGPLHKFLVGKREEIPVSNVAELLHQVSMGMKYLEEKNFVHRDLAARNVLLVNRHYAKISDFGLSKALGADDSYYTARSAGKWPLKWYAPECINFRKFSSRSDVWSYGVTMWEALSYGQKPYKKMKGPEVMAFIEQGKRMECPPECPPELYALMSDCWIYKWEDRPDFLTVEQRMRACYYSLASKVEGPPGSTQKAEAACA
As to conditions: at 0.1 µM.
As usually defined, the inhibition is the drop in the measured response relative to a control, in per cent. `O=C1Nc2ccccc2/C1=C1\CCc2cc(O)ccc21`: the inhibition is 3.48%.

Take `CCS(=O)(=O)c1ccc(OC)c(Nc2ncc(-c3cccc(C(C)=O)c3)o2)c1`: the inhibition came to 2.04%.

Take `Cc1ccc(-c2cc3c(NC(=O)C4CC4)ncnc3o2)cc1`: the inhibition was 1.07%.

For `COc1ccc(-c2nn3ncccc3c2-c2ccnc(Nc3ccc(F)c(F)c3)n2)cc1`, the inhibition worked out at 2.54%.

Consider `O=C(Nc1n[nH]c2nnc(-c3cccnc3)cc12)C1CC1`, for which the inhibition is -1.5%.

For `O=C(O[C@H]1CN[C@H](C#Cc2cc3ncnc(Nc4ccc5c(ccn5Cc5cc(F)ccc5F)c4)c3s2)C1)N1CCOCC1`, the inhibition turned out to be 0.89%.

For `COc1cccc(Nc2nccc(-c3cnn4ncccc34)n2)c1`, the inhibition turned out to be 2.31%.

Regarding `Nc1nccc(-c2c(-c3ccc(F)cc3)ncn2C2CCNCC2)n1`, the inhibition is 1.4% and 0.85%.

For `NC(=O)c1ccc2c(-c3ccnc(NCCCO)n3)c(-c3ccc(F)cc3)nn2c1`, the inhibition was determined as 1.7%.

In the case of `CS(=O)(=O)Nc1ccc(-c2cc(-c3ccccc3)cc(C(N)=O)c2N)cc1`, the inhibition is -2.43%.

As for `CS(=O)(=O)Nc1ccc(-c2ccc3c(NC(=O)C4CC4)n[nH]c3c2)cc1`, the inhibition turned out to be 1.11%.

For `Cn1c(-c2nonc2N)nc2cnccc21`, the inhibition came out at 3.27%.

As to `CC1=C(C(=O)Nc2ccc3[nH]ncc3c2)C(c2ccc(F)cc2)N=C(c2ccc(C(F)(F)F)nc2)N1` (stereo unspecified), the inhibition is 2.61%.

On to `c1ccc(-c2n[nH]cc2-c2ccnc(-c3ccc(OCCn4ccnc4)cc3)c2)nc1`, for which the inhibition is 2.15%.

Regarding `CS(=O)(=O)CCNCc1ccc(-c2ccc3ncnc(Nc4ccc(OCc5cccc(C(F)(F)F)c5)cc4)c3c2)o1`, the inhibition amounted to 3.18%.

On to `FC(F)(F)CNc1nccc(-c2cnn3ncccc23)n1`, for which the inhibition stood at 0.71%.
